# Screening data (PubChem BioAssay)
# FLuc modulator: counter-screen for miR-21 project: firefly luciferase inhibitors or activators. purified FLuc, Km substrates, luminescence inhibition. P08659. actives 6.9% (n = 360,000). Potency, µM (doses to about 57.5 µM), for the others: at the top dose activity change, negative = inhibition, hits mostly inhibitors;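 also: plate controls were vehicle for no effect and reference inhibitor for full effect; nearly all actives have a fitted effect of over 55% in size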
# Target sequence (P08659 whole entry, looked up): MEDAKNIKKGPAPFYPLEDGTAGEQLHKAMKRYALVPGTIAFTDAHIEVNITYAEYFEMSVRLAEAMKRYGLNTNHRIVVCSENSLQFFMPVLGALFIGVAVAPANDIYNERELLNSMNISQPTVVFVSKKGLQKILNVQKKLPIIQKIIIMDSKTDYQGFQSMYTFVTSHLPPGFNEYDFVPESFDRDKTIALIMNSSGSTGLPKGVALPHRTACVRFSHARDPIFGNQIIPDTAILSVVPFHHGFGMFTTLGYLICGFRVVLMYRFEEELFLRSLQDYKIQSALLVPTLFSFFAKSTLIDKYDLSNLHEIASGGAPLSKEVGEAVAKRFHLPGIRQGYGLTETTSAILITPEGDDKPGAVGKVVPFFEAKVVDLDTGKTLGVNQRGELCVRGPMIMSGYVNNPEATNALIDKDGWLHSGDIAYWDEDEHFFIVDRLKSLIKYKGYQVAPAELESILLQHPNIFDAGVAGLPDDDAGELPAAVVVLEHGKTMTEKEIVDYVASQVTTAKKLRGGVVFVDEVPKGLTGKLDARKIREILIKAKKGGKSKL
#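 Purified P. pyralis luciferase, 10 nM final, with Km-level 10 uM D-luciferin and 10 uM ATP in 50 mM Tris acetate pH 7.5, 10 mM Mg acetate, 0.01% Tween-20, 0.05% BSA; 6-point qHTS titration about 60 µM downward; luminescence read.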
# KinaseGlo FLuc: counter-screen: inhibitors of Kinase-Glo firefly luciferase | Q27757 | Kinase-Glo luciferase, ATP luminescence, 8 min | Potency, µM (titrated, usually from 38.3 µM), for inactives: at the highest dose activity change, negative = inhibition, usual class: inhibitors | actives 0.28% (n = 200,000) | AID 1379; also: % is scaled to controls: 0 for no effect and ±100 for the full control effect; nearly all actives have a fitted effect of over 60% in size
#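 Luminescence was the read-out, taken after 8-minute incubation at ambient temperature. Luciferase turned over luciferin with 10 uM ATP in imidazole pH 7.2 buffer containing KCl, MgCl2, Tween 20 and BSA.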
# Rab9 promoter act: activates the Rab9 promoter; Huh7 Rab9 promoter-luciferase reporter, luminescence, 24 h; Potency, µM (titrated, usually from 9.22 µM), without a hit: at the highest dose activation, negative = inhibition, most hits filed as activators; actives 2.8% (n = 320,000); AID 485297; also: % of control where 0% means no effect; nearly all actives have a fitted effect of over 60% in size
#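 Cells were plated at 1500 per well in reduced-serum medium with 10% FBS and left 2 h. Compound in DMSO was then added for 24 h at 37 °C. Reporter signal was read by luminescence after 10 min with luciferase detection reagent.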
# ELG1 genotox: induces genotoxicity in HEK293T cells with luciferase-tagged ELG1 | HEK293T ELG1-luciferase reporter, luminescence, 16 h | Potency, µM (series often up to 46 µM), inactives show at the highest dose activity change, positive = activation, usual class: activators | actives 1.3% (n = 330,000); also: % of control where 0% means no effect; nearly all actives have a fitted effect of over 60% in size
#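 Luminescence read-out: rising ELG1-luciferase signal, reflecting elevated ELG1 protein under genetic stress, flags genotoxic compounds. Cells were treated for 16 hr at 37 °C before ONE-Glo detection.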
# SMN2 splice enh: increases expression of the SMN2 splice variant. HEK293 SMN2-luciferase splicing reporter, luminescence, 30-36 h. AID 1458. actives 2.8% (n = 210,000). Potency, µM (top dose mostly 46.1 µM), without a hit: top-dose activity change, positive = activation, usual class: activators; also: % of control where 0% means no effect; nearly all actives have a fitted effect of over 55% in size
#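 qHTS luciferase splicing reporter: luminescence rises when SMN2 exon 7 is included in transfected HEK293 cells. Compound exposure lasted 30-36 h at 37C, with 4.5 mM final sodium butyrate as control, followed by a ONE-Glo read.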
# NPC1 prom act: activates the NPC1 promoter; Huh7 NPC1 promoter luciferase reporter, 24 h; Potency, µM (titrated, usually from 9.22 µM), for inactives: at the top dose activation, actives largely listed as activators; actives 2.4% (n = 320,000); also: % of control where 0% means no effect; nearly all actives have a fitted effect of over 60% in size
#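 Huh7 cells stably carrying NPC1 promoter–luciferase, plated in Opti-MEM with 10% FBS for 2 h, were exposed to compound in DMSO for 24 h at 37 °C; luciferase reagent was added for 10 min and luminescence read.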
# Starred values were filed as active, the others as inactive; ? = inconclusive; · = no result shown; [ ] = dose if it differs, or a comment. Rows were chosen to be rich in hits. Some 7.5% of all compounds tested hit in one or more screens of this group. Calls follow the shape of the dose curve; as a rule, active = well fitted curve in the direction sought with a large enough effect; inconclusive = small, poorly fitted or top-dose-only effect, or another doubt; inactive = no such curve, though single readings can be large; an effect the other way counts as inactive or inconclusive. Potency is read from the fitted curve at half-maximal effect.
SMILES,FLuc modulator,KinaseGlo FLuc,Rab9 promoter act,ELG1 genotox,SMN2 splice enh,NPC1 prom act
COCC(=O)Nc1nc2ccccc2s1,?,-3.2%,·,·,19.6%,·
Cc1cccc(C(=O)OCC(=O)Nc2ccc3c(c2)OCCO3)c1,19µM*,·,12.2%,9.7%,·,8.3%
OC(COc1ccc2ccccc2c1Cl)CN1CCOCC1 (stereo unspecified),16.9µM*,10.7%,?,?,?,?
CS(=O)(=O)Nc1ccc(C2=NN(S(C)(=O)=O)C(c3ccc4c(c3)OCO4)C2)cc1 (stereo unspecified),9.53µM*,14.4%,2.51µM*,?,11.2µM*,3.16µM*
Clc1ccc(CN=C2Nc3ccccc3CS2)cc1,6.01µM*,-3.0%,2.24µM*,?,12.6µM*,3.16µM*
O=C(Nc1ccc(Cc2ccncc2)cc1)c1ccco1,19µM*,-2.5%,?,16.5%,19.5%,?
O=C(NCCc1ccc(Cl)cc1)C1CCN(Cc2cc3ccccc3n2Cc2ccccc2)CC1,-6.3%,·,·,·,·,·
COc1ccc(-n2nc(C(=O)NCC(=O)O)c3ccccc3c2=O)cc1,1.5%,·,-2.5%,0.4%,·,1.7%
CC1=NN(c2nc(-c3ccc(Cl)cc3)cs2)C(=O)C1,15.1µM*,-1.7%,-4.9%,-6.3%,-2.1%,6.9%
CCCN(CCC)C(=O)Cn1c(=O)n(CCCCCC(=O)NCc2ccccc2Cl)c(=O)c2sccc21,-16.9%,·,·,·,4.8%,·
CC(=O)Nc1cccc(NC(=O)Nc2ccc(C(C)=O)cc2)c1,10.7µM*,1.5%,11.1%,?,19.0%,23.8%
CCN(CC)C(=O)CSc1nc(N)c2c3c(sc2n1)CC(C)CC3 (stereo unspecified),1.9µM*,-2.1%,19.0%,15.8%,9.6%,17.1%
CC(/C=C/c1ccc(N(C)C)cc1)=N/N=C1/NC(=O)CC(C(=O)Nc2ccc(Cl)cc2)S1 (stereo unspecified),7.57µM*,0.9%,-1.6%,5.1%,?,8.4%
Cc1ccc(N2CS(=O)(=O)/C(=C/N(C)C)C2=O)cc1,12µM*,-27.6%,1.26µM*,?,12.6µM*,2µM*
Cc1csc(NC(=O)CSc2nsc(SCC(=O)Nc3nc(C)cs3)c2C#N)n1,?,0.9%,1.58µM*,?,11.2µM*,2.51µM*
COc1ccc(N=C2NN=C(c3ccc4c(c3)OCCO4)CS2)cc1,?,4.8%,22.9%,15.2%,-11.5%,-0.4%
CCOc1ccc(C(=O)N/N=C/c2ccccc2[N+](=O)[O-])cc1,1.69µM*,-3.2%,1.41µM*,?,12.6µM*,2.24µM*
COc1ccc(/C=N/c2c(-c3ccc(OC)cc3)nc3n2CCS3)cc1,1.9µM*,-2.8%,18.3%,1.6%,9.3%,-4.4%
O=C(Nc1ccc(C(=O)O)cc1)/C(=C\C=C\c1ccccc1)NC(=O)c1ccccc1Br,0.169µM*,·,3.16µM*,0.6%,·,2µM*
CCOc1cc(C#N)c(NC(=O)Cn2nnc(-c3ccc(C)cc3)n2)cc1OCC,-0.4%,·,·,·,-7.9%,·
CC(C)c1ccc(NC(=S)N2CCN(C)CC2)cc1,?,·,26.5%,?,·,20.1%
Cn1c(=O)c2sccc2n2c(CCC(=O)Nc3ccc(F)cc3)nnc12,-1.0%,·,·,·,-11.1%,·
COc1ccc(-c2nc(CS(=O)CC(=O)NCc3ccc(F)cc3)c(C)o2)cc1OC (stereo unspecified),-10.5%,·,·,·,-2.2%,·
COc1cc(NC(=O)c2cc(-c3cccc(Cl)c3)on2)c(OC)cc1Cl,3.7%,·,·,·,3.3%,·
COc1ccc(C2=NC3(CCCCCC3)N(CC(=O)Nc3cccc(Cl)c3)C2=O)cc1,-6.8%,·,·,·,0.4%,·
SMILES,FLuc modulator,KinaseGlo FLuc,Rab9 promoter act,ELG1 genotox,SMN2 splice enh,NPC1 prom act
CCOC(=O)c1c(C)[nH]c(C)c1S(=O)(=O)N(C)CC(=O)Nc1ccc(C)c(N(C)C)c1,-12.2%,·,·,·,·,·
COc1ccc(Nc2ncc3c(n2)CCN(Cc2cc(Br)cs2)C3)c(OC)c1,4.0%,·,·,·,·,·
CC(=O)Nc1ccc(NC(=O)Nc2ccccc2)cc1,16.9µM*,·,?,16.7%,·,?
CCn1cc(C(=O)NCc2ccccc2OC)c(=O)c2cc(S(=O)(=O)N3CCCCCC3)ccc21,-6.2%,·,·,·,-0.4%,·
Cc1ccc(Cl)cc1-n1c(=O)c2sc3ccccc3c2n(CC(=O)NC2CCCCC2)c1=O,1.2%,·,·,·,-3.4%,·
COc1ccc([N+](=O)[O-])cc1NC(=O)c1csc(C)c1,2.69µM*,·,0.2%,-1.8%,·,15.6%
Cc1ccc2nc(C)c(C(=O)N/N=C/c3ccc(C(=O)O)cc3)cc2c1,5.36µM*,-0.8%,?,4.6%,·,-4.1%
CCC(=O)Nc1cc(-c2nc3cc(C)cc(C)c3o2)ccc1C,1.69µM*,·,·,·,11.4%,·
CC(=O)N(C)c1ccc(NC(=O)/C=C/c2ccccc2Cl)cc1,6.01µM*,-6.6%,?,?,28.7%,28.9%
CC1=CC(=C(C#N)c2nc3ccccc3s2)C=C(C)N1c1ccc(F)cc1,3.38µM*,-0.7%,29.6%,12.9%,?,23.9%
Cc1ccc2c(c1)sc(-c1ccc(N(C)C)cc1)[n+]2C,12µM*,·,-38.6%,1.9%,·,-31.3%
O=C(Nc1ccc(N2CCCC2)cc1)C(Cl)c1ccccc1 (stereo unspecified),8.49µM*,?,24.7%,10.9%,-10.1%,-1.2%
Cc1ccc(NC(=O)NCc2nc3ccccc3n2C)cc1,-1.7%,·,0.8%,-2.8%,·,-6.8%
Cc1ccc2sc(NC(=O)CSc3nc(C)cc(C)c3C#N)nc2c1,3.79µM*,-0.6%,27.8%,?,2.51µM*,?
O=C(O)c1ccc2c(c1)C(=O)N([C@H](Cc1ccc(-c3ccccc3)cc1)C(=O)O)C2=O,-5.8%,·,-0.3%,·,·,-1.8%
CC(C)(C)C(=O)N1CCN(c2ccc(NC(=O)c3ccc([N+](=O)[O-])o3)cc2)CC1,-2.1%,·,0.7%,-8.8%,·,-5.0%
COc1ccccc1CCC(=O)N1CCN(S(=O)(=O)c2cccc(F)c2)CC1,-1.8%,·,-0.6%,0.4%,·,2.6%
COC(=O)COC(=O)c1ccccc1NC(=O)c1ccccc1,?,0.2%,-6.0%,-0.1%,-7.8%,0.0%
Nc1ccc(O)c2c1C(=O)c1ccccc1C2=O,?,12.6µM*,0.8%,0.9%,-63.6%,0.6%
Cc1cc(NC(=O)C2CCCN(S(=O)(=O)c3cn(C)cn3)C2)ccc1Br (stereo unspecified),-2.7%,·,·,·,·,·
CCN(CC(=O)NCc1cccs1)C(=O)c1ccc(NS(=O)(=O)c2ccc(F)cc2)cc1,-5.1%,·,-0.9%,-1.7%,·,1.6%
COCCNC(=O)C(c1ccc(C)cc1)N(C(=O)CCC(=O)Nc1ccccn1)c1ccccc1C (stereo unspecified),1.8%,·,-4.1%,-3.5%,·,0.6%
C/C(=N\NC(=O)c1cc(-c2cccs2)nc2ccccc12)c1ccccn1,23.9µM*,0.1%,-44.9%,-0.2%,-80.6%,-19.5%
Cc1ccc(S(=O)(=O)N(Cc2nc(-c3cccc(C)c3)no2)C2CCCCC2)cc1,-7.5%,·,·,·,-13.4%,·
COc1ccc(-n2c(=S)[nH]c3sc(-c4ccccc4)cc3c2=O)c(OC)c1,26.9µM*,·,1.1%,-1.1%,·,-5.7%
Cc1cc(=O)[nH]c(SCCOc2ccc(OC(C)C)cc2)n1,15.1µM*,-19.6%,?,5.17µM*,?,?
